Laboratory results taken from PubChem BioAssay (EPA / NIEHS).
Calls of active or inactive are those of the source. The calls were made as follows: active = hit-call score of the fitted dose curve at least 0.9, where 1 is the maximum; inactive = score below 0.9.

Assay: ATG_TCF_b_cat_CIS: Attagene CIS-FACTORIAL HepG2 Assay for human T-Cell-Factor with beta-catenin (TCF/b-cat) (AID 2282965)
Conditions: HepG2 TCF/beta-catenin cis-reporter transcription, actives raise or lower the signal
Summary of the method: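 HepG2, transient MRTU transfection, cis-element-driven reporters (endogenous TFs). 24 h compound exposure. Readout: reporter mRNA by RT-PCR + 6-FAM primer extension, HpaI digest, capillary electrophoresis. Gain/loss fit vs DMSO baseline.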
In the case of `CCC1(c2ccccc2)C(=O)N=C(O)NC1=O` (stereo unspecified), the outcome is reported as “inactive”.
For `COP(=O)(O)OC`, the outcome was “inactive”.
For `CO/N=C(/C(=O)OC)c1ccccc1COc1ccccc1C`, the outcome was “inactive”.
In the case of `N#Cc1c(-c2ccc(Cl)cc2)[nH]c(C(F)(F)F)c1Br`, the outcome is reported as “inactive”.
For `Cc1c([N+](=O)[O-])cc2c(c1[N+](=O)[O-])C(C)(C)CC2(C)C`, the outcome was “inactive”.
In the case of `CC(C)(C)c1ccccc1OP(=O)(Oc1ccccc1)Oc1ccccc1`, the outcome is reported as “inactive”.
For `CCCCC(CC)COC(=O)c1c(Br)c(Br)c(Br)c(Br)c1C(=O)OCC(CC)CCCC` (stereo unspecified), the outcome was “inactive”.
In the case of `CCOP(=S)(NC(C)C)Oc1ccccc1C(=O)OC(C)C` (stereo unspecified), the outcome is reported as “inactive”.
With `O=[N+]([O-])c1cc(Cl)ccc1Cl` the outcome was “inactive”.
In the case of `Cc1ccc(O)cc1C`, the outcome is reported as “inactive”.
In the case of `CCOP(=O)(O)C(N)=O`, the outcome is reported as “inactive”.
In the case of `OCC1CO1` (stereo unspecified), the outcome is reported as “inactive”.
In the case of `Cn1[nH]nnc1=S`, the outcome is reported as “inactive”.
With `CC(C)(C)N(NC(=O)c1ccc(Cl)cc1)C(=O)c1ccccc1` the outcome was “inactive”.
In the case of `c1nc[nH]n1`, the outcome is reported as “inactive”.
In the case of `O=C(O)C1C(C(=O)O)C2(Cl)C(Cl)=C(Cl)C1(Cl)C2(Cl)Cl` (stereo unspecified), the outcome is reported as “inactive”.
For `CC(O)C#N` (stereo unspecified), the outcome was “inactive”.
With `O=C(O)CF` the outcome was “inactive”.
In the case of `CCCCOCCOP(=O)(OCCOCCCC)OCCOCCCC`, the outcome is reported as “inactive”.
For `C=C(C)C(=O)OCC1CO1` (stereo unspecified), the outcome was “inactive”.
For `CCCCOCC1CO1` (stereo unspecified), the outcome was “inactive”.
In the case of `N#Cc1ccc(O)cc1`, the outcome is reported as “inactive”.
With `ClC(Cl)(Cl)c1ccccc1` the outcome was “inactive”.
In the case of `Oc1ccc(I)cc1`, the outcome is reported as “inactive”.
For `CCOP(=S)(OCC)SCSc1ccc(Cl)cc1`, the outcome was “inactive”.
For `CNC(=O)Oc1ccc(N(C)C)c(C)c1`, the outcome was “inactive”.
In the case of `CC(C)(C)c1ccc(O)cc1`, the AC50 is reported as 148 µM (active).
For `O=C(O)C(Cl)Cl`, the outcome was “inactive”.
With `c1ccc(OP(Oc2ccccc2)Oc2ccccc2)cc1` the AC50 was 100 µM (active).
With `CC(C)CBr` the outcome was “inactive”.
In the case of `OCC(F)(F)OC(F)(F)C(F)(F)OC(F)(F)C(F)(F)OC(F)(F)CO`, the AC50 is reported as 9.92 µM (active).
In the case of `Nc1ccc(Cl)cc1`, the outcome is reported as “inactive”.
With `COC(N)=O` the outcome was “inactive”.
For `Nc1ccc2ccccc2c1`, the outcome was “inactive”.
With `Nc1ccc([N+](=O)[O-])cc1Cl` the outcome was “inactive”.
In the case of `CCOS(=O)(=O)OCC`, the outcome is reported as “inactive”.
With `Cc1cccc(N)c1` the outcome was “inactive”.
With `ClC1=C(Cl)C2(Cl)C3C(Cl)C(Cl)CC3C1(Cl)C2(Cl)Cl` (stereo unspecified) the AC50 was 27.1 µM (active).
For `CC1=C(C(=O)Nc2ccccc2)S(=O)(=O)CCO1`, the outcome was “inactive”.

Assay: ATG_TAL_CIS: Attagene CIS-FACTORIAL HepG2 Assay for human TAL Basal Promoter (AID 2282966);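 also: background control endpoint measuring basal TAL promoter reporter mRNA not a specific factor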
Conditions: HepG2 Attagene cis-factorial TAL promoter reporter; actives raise or lower the signal
Summary of the method: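 Basal-promoter background-control endpoint from a multiplexed HepG2 reporter panel. Cells were exposed 24 h, then reporter mRNA was read by RT-PCR/CE fluorescence and fitted in both directions relative to DMSO.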
For `CCC1(c2ccccc2)C(=O)N=C(O)NC1=O` (stereo unspecified), the outcome was “inactive”.
With `COP(=O)(O)OC` the outcome was “inactive”.
In the case of `CO/N=C(/C(=O)OC)c1ccccc1COc1ccccc1C`, the outcome is reported as “inactive”.
With `N#Cc1c(-c2ccc(Cl)cc2)[nH]c(C(F)(F)F)c1Br` the outcome was “inactive”.
In the case of `Cc1c([N+](=O)[O-])cc2c(c1[N+](=O)[O-])C(C)(C)CC2(C)C`, the outcome is reported as “inactive”.
In the case of `CC(C)(C)c1ccccc1OP(=O)(Oc1ccccc1)Oc1ccccc1`, the outcome is reported as “inactive”.
With `CCCCC(CC)COC(=O)c1c(Br)c(Br)c(Br)c(Br)c1C(=O)OCC(CC)CCCC` (stereo unspecified) the outcome was “inactive”.
For `CCOP(=S)(NC(C)C)Oc1ccccc1C(=O)OC(C)C` (stereo unspecified), the outcome was “inactive”.
In the case of `O=[N+]([O-])c1cc(Cl)ccc1Cl`, the outcome is reported as “inactive”.
With `Cc1ccc(O)cc1C` the outcome was “inactive”.
With `CCOP(=O)(O)C(N)=O` the outcome was “inactive”.
For `OCC1CO1` (stereo unspecified), the outcome was “inactive”.
For `Cn1[nH]nnc1=S`, the outcome was “inactive”.
For `CC(C)(C)N(NC(=O)c1ccc(Cl)cc1)C(=O)c1ccccc1`, the outcome was “inactive”.
In the case of `c1nc[nH]n1`, the outcome is reported as “inactive”.
For `O=C(O)C1C(C(=O)O)C2(Cl)C(Cl)=C(Cl)C1(Cl)C2(Cl)Cl` (stereo unspecified), the outcome was “inactive”.
In the case of `CC(O)C#N` (stereo unspecified), the outcome is reported as “inactive”.
With `O=C(O)CF` the outcome was “inactive”.
In the case of `CCCCOCCOP(=O)(OCCOCCCC)OCCOCCCC`, the outcome is reported as “inactive”.
For `C=C(C)C(=O)OCC1CO1` (stereo unspecified), the outcome was “inactive”.
In the case of `CCCCOCC1CO1` (stereo unspecified), the outcome is reported as “inactive”.
In the case of `N#Cc1ccc(O)cc1`, the outcome is reported as “inactive”.
For `ClC(Cl)(Cl)c1ccccc1`, the outcome was “inactive”.
For `Oc1ccc(I)cc1`, the outcome was “inactive”.
With `CCOP(=S)(OCC)SCSc1ccc(Cl)cc1` the outcome was “inactive”.
In the case of `CNC(=O)Oc1ccc(N(C)C)c(C)c1`, the outcome is reported as “inactive”.
In the case of `CC(C)(C)c1ccc(O)cc1`, the outcome is reported as “inactive”.
In the case of `O=C(O)C(Cl)Cl`, the outcome is reported as “inactive”.
For `c1ccc(OP(Oc2ccccc2)Oc2ccccc2)cc1`, the outcome was “inactive”.
In the case of `CC(C)CBr`, the outcome is reported as “inactive”.
With `OCC(F)(F)OC(F)(F)C(F)(F)OC(F)(F)C(F)(F)OC(F)(F)CO` the outcome was “inactive”.
With `Nc1ccc(Cl)cc1` the outcome was “inactive”.
With `COC(N)=O` the outcome was “inactive”.
In the case of `Nc1ccc2ccccc2c1`, the outcome is reported as “inactive”.
With `Nc1ccc([N+](=O)[O-])cc1Cl` the outcome was “inactive”.
In the case of `CCOS(=O)(=O)OCC`, the outcome is reported as “inactive”.
In the case of `Cc1cccc(N)c1`, the outcome is reported as “inactive”.
With `ClC1=C(Cl)C2(Cl)C3C(Cl)C(Cl)CC3C1(Cl)C2(Cl)Cl` (stereo unspecified) the outcome was “inactive”.
With `CC1=C(C(=O)Nc2ccccc2)S(=O)(=O)CCO1` the outcome was “inactive”.

Assay: ATG_VDRE_CIS: Attagene CIS-FACTORIAL HepG2 Assay for human Vitamin D Receptor Element (VDRE) (AID 2282968)
Conditions: HepG2 VDRE cis-reporter transcription, actives raise or lower the signal
Summary of the method: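 Compounds were applied for 24 h to HepG2 cells transfected with promoter-regulated reporter units. Total RNA was reverse-transcribed, and reporter amplicons were fluorescently labelled and sized by capillary electrophoresis.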
For `CCC1(c2ccccc2)C(=O)N=C(O)NC1=O` (stereo unspecified), the outcome was “inactive”.
In the case of `CO/N=C(/C(=O)OC)c1ccccc1COc1ccccc1C`, the AC50 is reported as 13 µM (active).
In the case of `N#Cc1c(-c2ccc(Cl)cc2)[nH]c(C(F)(F)F)c1Br`, the AC50 is reported as 0.605 µM (active).
With `Cc1c([N+](=O)[O-])cc2c(c1[N+](=O)[O-])C(C)(C)CC2(C)C` the outcome was “inactive”.
With `CC(C)(C)c1ccccc1OP(=O)(Oc1ccccc1)Oc1ccccc1` the outcome was “inactive”.
With `CCCCC(CC)COC(=O)c1c(Br)c(Br)c(Br)c(Br)c1C(=O)OCC(CC)CCCC` (stereo unspecified) the outcome was “inactive”.
In the case of `CCOP(=S)(NC(C)C)Oc1ccccc1C(=O)OC(C)C` (stereo unspecified), the AC50 is reported as 1.5 µM (active).
With `O=[N+]([O-])c1cc(Cl)ccc1Cl` the outcome was “inactive”.
In the case of `CCOP(=O)(O)C(N)=O`, the outcome is reported as “inactive”.
For `OCC1CO1` (stereo unspecified), the outcome was “inactive”.
For `Cn1[nH]nnc1=S`, the outcome was “inactive”.
In the case of `CC(C)(C)N(NC(=O)c1ccc(Cl)cc1)C(=O)c1ccccc1`, the outcome is reported as “inactive”.
In the case of `c1nc[nH]n1`, the outcome is reported as “inactive”.
In the case of `CC(O)C#N` (stereo unspecified), the outcome is reported as “inactive”.
In the case of `O=C(O)CF`, the outcome is reported as “inactive”.
For `CCCCOCCOP(=O)(OCCOCCCC)OCCOCCCC`, the outcome was “inactive”.
In the case of `C=C(C)C(=O)OCC1CO1` (stereo unspecified), the outcome is reported as “inactive”.
In the case of `CCCCOCC1CO1` (stereo unspecified), the outcome is reported as “inactive”.
For `N#Cc1ccc(O)cc1`, the outcome was “inactive”.
For `ClC(Cl)(Cl)c1ccccc1`, the outcome was “inactive”.
With `Oc1ccc(I)cc1` the outcome was “inactive”.
For `CCOP(=S)(OCC)SCSc1ccc(Cl)cc1`, the AC50 was 5.83 µM (active).
In the case of `CNC(=O)Oc1ccc(N(C)C)c(C)c1`, the outcome is reported as “inactive”.
In the case of `c1ccc(OP(Oc2ccccc2)Oc2ccccc2)cc1`, the outcome is reported as “inactive”.
With `CC(C)CBr` the outcome was “inactive”.
For `OCC(F)(F)OC(F)(F)C(F)(F)OC(F)(F)C(F)(F)OC(F)(F)CO`, the AC50 was 18.6 µM (active).
With `COC(N)=O` the outcome was “inactive”.
For `Nc1ccc2ccccc2c1`, the outcome was “inactive”.
With `Nc1ccc([N+](=O)[O-])cc1Cl` the outcome was “inactive”.
With `CCOS(=O)(=O)OCC` the outcome was “inactive”.
With `Cc1cccc(N)c1` the outcome was “inactive”.
With `ClC1=C(Cl)C2(Cl)C3C(Cl)C(Cl)CC3C1(Cl)C2(Cl)Cl` (stereo unspecified) the AC50 was 3.76 µM (active).
In the case of `CC1=C(C(=O)Nc2ccccc2)S(=O)(=O)CCO1`, the AC50 is reported as 9.33 µM (active).
